Source: PubChem BioAssay (NCI)
This is part of a sample that, as a whole, favours compounds with a hit. Of some 83,000 tested, about 20% had one in any assay.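 Interpretation: 100, growth as untreated; towards 0, rising growth inhibition; 0, no net growth; 0 to -100, cell death. Compounds scoring below 10 were considered active.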 The source made the active and inactive calls.

Key:
Assay in all cases: NCI-60 one-dose screen, 48 h (100 = growth as untreated, 0 = no growth, -100 = all killed)
Conditions in all cases: 10 µM
HCT-15 colon = tested on: HCT-15 colon
HT29 colon = tested on: HT29 colon
SNB-75 CNS = tested on: SNB-75 CNS
SNB-19 CNS = tested on: SNB-19 CNS
U251 CNS = tested on: U251 CNS
PC-3 prostate = tested on: PC-3 prostate
SK-MEL-5 melanoma = tested on: SK-MEL-5 melanoma
UACC-62 melanoma = tested on: UACC-62 melanoma
LOX IMVI melanoma = tested on: LOX IMVI melanoma
SK-MEL-28 melanoma = tested on: SK-MEL-28 melanoma

Measured: growth

Nc1nc2c(ncn2C2OC3COP(=O)(O)OC4C(COP(=O)(O)OC2C3O)OC(n2cnc3c(N)ncnc32)C4O)c(=O)[nH]1 (stereo not given)
inactive: HCT-15 colon 106% | HT29 colon 97.4% | SNB-75 CNS 104% | SNB-19 CNS 93.5% | U251 CNS 110% | PC-3 prostate 108% | SK-MEL-5 melanoma 106% | UACC-62 melanoma 103% | LOX IMVI melanoma 90.2% | SK-MEL-28 melanoma 113%

CCOC(=O)Nc1ccc2c(c1)C(=O)N(CCOC)c1ccccc1O2
active: HT29 colon 8.18%
inactive: HCT-15 colon 26.1% | SNB-75 CNS 31.9% | SNB-19 CNS 54.5% | U251 CNS 39.3% | PC-3 prostate 38.4% | SK-MEL-5 melanoma 12.3% | UACC-62 melanoma 30.6% | LOX IMVI melanoma 38.7% | SK-MEL-28 melanoma 62.9%

CC1(C)CCc2cc(-c3ccn(S(=O)(=O)c4ccc(Cl)cc4)n3)ccc2O1
inactive: HCT-15 colon 91.3% | HT29 colon 70.9% | SNB-75 CNS 92.3% | SNB-19 CNS 100% | U251 CNS 74.2% | PC-3 prostate 56.8% | SK-MEL-5 melanoma 47.2% | UACC-62 melanoma 75% | LOX IMVI melanoma 72.2% | SK-MEL-28 melanoma 94.7%

Cc1ccc2nc(-c3ccc(OCC(=O)N=Nc4c(O)[nH]c5ccccc45)cc3)[nH]c2c1
active: U251 CNS 6.05% | PC-3 prostate 7.33%
inactive: HCT-15 colon 86.3% | HT29 colon 41.2% | SNB-75 CNS 109% | SNB-19 CNS 50% | SK-MEL-5 melanoma 94.3% | UACC-62 melanoma 96.5% | LOX IMVI melanoma 39% | SK-MEL-28 melanoma 102%

Cn1cnc([N+](=O)[O-])c1/C=C1\Oc2ccc(Cl)cc2C1=O
inactive: HCT-15 colon 78.4% | HT29 colon 78.4% | SNB-75 CNS 83.6% | SNB-19 CNS 107% | U251 CNS 97.2% | PC-3 prostate 79.3% | SK-MEL-5 melanoma 91.8% | UACC-62 melanoma 91.1% | LOX IMVI melanoma 73% | SK-MEL-28 melanoma 105%

C[n+]1c(/C=C/c2c[nH]c3ccccc23)ccc2ccccc21
inactive: HCT-15 colon 90.7% | HT29 colon 49.2% | SNB-75 CNS 90.9% | SNB-19 CNS 68.4% | U251 CNS 69.9% | PC-3 prostate 52.1% | SK-MEL-5 melanoma 59.2% | UACC-62 melanoma 54.2% | LOX IMVI melanoma 60.5% | SK-MEL-28 melanoma 84.8%

COc1ccc2nc(/C=C/c3ccc(N(C)C)cc3)sc2c1
inactive: HCT-15 colon 93.8% | HT29 colon 93.3% | SNB-75 CNS 92.3% | SNB-19 CNS 131% | U251 CNS 90.7% | PC-3 prostate 98.9% | SK-MEL-5 melanoma 90.1% | UACC-62 melanoma 94.7% | LOX IMVI melanoma 91.5% | SK-MEL-28 melanoma 109%

O=C(Nc1cccc(C(F)(F)F)c1)C(Cl)Cl
inactive: HCT-15 colon 94% | HT29 colon 92.2% | SNB-75 CNS 91.3% | SNB-19 CNS 99% | U251 CNS 102% | PC-3 prostate 95.1% | SK-MEL-5 melanoma 103% | UACC-62 melanoma 105% | LOX IMVI melanoma 101% | SK-MEL-28 melanoma 104%

Cc1ccc(-n2c(-c3cc4c([nH]c5ccccc54)c(-c4cccc(O)c4)n3)n[nH]c2=S)cc1
active: HCT-15 colon 2.88% | HT29 colon -44% | SNB-75 CNS 5.15% | SNB-19 CNS 4.47% | U251 CNS -3.05% | SK-MEL-5 melanoma -17.5% | UACC-62 melanoma -40.3% | LOX IMVI melanoma -77% | SK-MEL-28 melanoma 7.56%
inactive: PC-3 prostate 19.4%

COc1ccc2nc(NC(=O)Nc3c(F)cccc3F)sc2c1
inactive: HCT-15 colon 101% | HT29 colon 102% | SNB-75 CNS 118% | SNB-19 CNS 97.2% | U251 CNS 95% | PC-3 prostate 95% | SK-MEL-5 melanoma 91.2% | UACC-62 melanoma 94.4% | LOX IMVI melanoma 106% | SK-MEL-28 melanoma 103%

CC(=O)OC1Oc2ccccc2-c2oc(=O)c(-c3cc(=O)oc4cc(O)ccc34)cc21 (stereo not given)
inactive: HCT-15 colon 80.8% | HT29 colon 86.9% | SNB-75 CNS 76% | SNB-19 CNS 95% | U251 CNS 89.6% | PC-3 prostate 75.9% | SK-MEL-5 melanoma 80.1% | UACC-62 melanoma 84.9% | LOX IMVI melanoma 83.8% | SK-MEL-28 melanoma 111%

COc1cc(C2=Nc3c/c(=C\c4c(O)[nH]c5ccc(Cl)cc45)ccc3=N2)cc(OC)c1OC
active: HT29 colon -73.3% | SNB-19 CNS -30.9% | U251 CNS -90.6% | SK-MEL-5 melanoma -92.2% | LOX IMVI melanoma 2.31% | SK-MEL-28 melanoma -35.7%
inactive: HCT-15 colon 24.8% | SNB-75 CNS 50.1% | PC-3 prostate 21.7% | UACC-62 melanoma 31.8%

COc1ccc(C2C=C(c3ccc(Cl)c(Cl)c3)N=C3SC(C)=CN32)cc1 (stereo not given)
inactive: HCT-15 colon 85.5% | HT29 colon 71.1% | SNB-75 CNS 89.8% | SNB-19 CNS 96.6% | U251 CNS 84.2% | PC-3 prostate 90.5% | SK-MEL-5 melanoma 93.6% | UACC-62 melanoma 92.1% | LOX IMVI melanoma 83.4% | SK-MEL-28 melanoma 104%

CC(C)c1[nH]nc2c(NCc3ccc(-c4ccccn4)cc3)nc(SCCN(C)C)nc12
inactive: SNB-19 CNS 13.7%
active: HCT-15 colon 6.46% | HT29 colon -15.7% | SNB-75 CNS -55.9% | U251 CNS 7.48% | PC-3 prostate 2.89% | SK-MEL-5 melanoma 1.36% | UACC-62 melanoma -37.2% | LOX IMVI melanoma -7.56% | SK-MEL-28 melanoma 5.17%

N#Cc1ncc(-c2cc(F)ccc2F)c(NC2CCCCCC2)n1
inactive: HCT-15 colon 82.8% | HT29 colon 94.7% | SNB-75 CNS 67.3% | SNB-19 CNS 64% | PC-3 prostate 60.7% | SK-MEL-5 melanoma 84.9% | UACC-62 melanoma 60.9% | LOX IMVI melanoma 80.6% | SK-MEL-28 melanoma 80.8%
active: U251 CNS 9.98%

O=C(c1ccc(Cl)cc1)c1no[n+]([O-])c1C(=O)c1ccc(Cl)cc1
active: LOX IMVI melanoma -74.2%
inactive: HCT-15 colon 95.7% | HT29 colon 67.3% | SNB-75 CNS 97.9% | SNB-19 CNS 115% | U251 CNS 104% | PC-3 prostate 92.9% | SK-MEL-5 melanoma 98.3% | UACC-62 melanoma 118% | SK-MEL-28 melanoma 117%

CCCCOCC(=O)NC(NP(=O)(N(C)C)N(C)C)C(Cl)(Cl)Cl (stereo not given)
inactive: HCT-15 colon 140% | HT29 colon 122% | SNB-75 CNS 106% | SNB-19 CNS 107% | U251 CNS 120% | PC-3 prostate 113% | SK-MEL-5 melanoma 118% | UACC-62 melanoma 103% | LOX IMVI melanoma 110% | SK-MEL-28 melanoma 125%

Cc1ccc([P+](Cc2ccc([N+](=O)[O-])cc2)(c2ccc(C)cc2)c2ccc(C)cc2)cc1
active: SK-MEL-5 melanoma -12.4% | UACC-62 melanoma -0.637%
inactive: HCT-15 colon 96.7% | HT29 colon 23.1% | SNB-75 CNS 30.9% | SNB-19 CNS 57.6% | U251 CNS 39.6% | PC-3 prostate 38.7% | LOX IMVI melanoma 32.4% | SK-MEL-28 melanoma 28.4%

CC1(C)CNC(=O)N1
inactive: HCT-15 colon 98.8% | HT29 colon 94.6% | SNB-75 CNS 94.4% | SNB-19 CNS 103% | U251 CNS 97.4% | PC-3 prostate 93.3% | SK-MEL-5 melanoma 82.6% | UACC-62 melanoma 95.9% | LOX IMVI melanoma 107% | SK-MEL-28 melanoma 114%

O=C1/C(=C/c2cccs2)CCC/C1=C\c1cccs1
inactive: HCT-15 colon 78.9% | HT29 colon 73.9% | SNB-75 CNS 110% | SNB-19 CNS 105% | U251 CNS 83.8% | PC-3 prostate 89.6% | SK-MEL-5 melanoma 83% | UACC-62 melanoma 77% | LOX IMVI melanoma 92.4% | SK-MEL-28 melanoma 102%

N=C(N)c1ccc(-c2ccc(-c3ccccc3)s2)cc1F
active: HCT-15 colon -77.1% | HT29 colon -89.8% | SNB-75 CNS -92.4% | SNB-19 CNS -75.9% | U251 CNS -94.5% | PC-3 prostate -88% | SK-MEL-5 melanoma -97% | UACC-62 melanoma -93.1% | LOX IMVI melanoma -81.4% | SK-MEL-28 melanoma -96.2%

Cc1nc2scc(-c3ccc(Cl)cc3)n2c(=O)c1CCN1CCOCC1
inactive: HCT-15 colon 105% | HT29 colon 105% | SNB-75 CNS 84.6% | SNB-19 CNS 94.6% | U251 CNS 96.7% | PC-3 prostate 87.5% | SK-MEL-5 melanoma 94.5% | UACC-62 melanoma 85.6% | LOX IMVI melanoma 97.5% | SK-MEL-28 melanoma 102%

Cc1ccc(S(=O)(=O)Oc2ccccc2-c2ccccc2)cc1
inactive: HCT-15 colon 23.2% | SNB-19 CNS 42.8% | U251 CNS 24.8% | PC-3 prostate 42.4% | UACC-62 melanoma 37.1% | LOX IMVI melanoma 36% | SK-MEL-28 melanoma 30.8%
active: HT29 colon 5.05% | SNB-75 CNS -12.1% | SK-MEL-5 melanoma 5.97%

COc1ccc(-c2nnc(SC/C(=N\O)c3ccccc3)o2)cc1
inactive: HCT-15 colon 97.5% | HT29 colon 95% | SNB-75 CNS 106% | SNB-19 CNS 99.7% | U251 CNS 103% | PC-3 prostate 86.8% | SK-MEL-5 melanoma 97.1% | UACC-62 melanoma 81% | LOX IMVI melanoma 95.1% | SK-MEL-28 melanoma 94.3%

CC1=CC2OC34COC3CC(OC(=O)C(F)(F)F)C4(C)C2(C)CC1 (stereo not given)
inactive: HCT-15 colon 97.4% | HT29 colon 104% | SNB-75 CNS 86% | SNB-19 CNS 94.5% | U251 CNS 101% | PC-3 prostate 100% | SK-MEL-5 melanoma 97.4% | UACC-62 melanoma 101% | LOX IMVI melanoma 97.1% | SK-MEL-28 melanoma 101%
